# Positions count from the first letter of the chain named.
# Legend:
# Assay in all cases: yeast three-hybrid, YBZ-1, SC-Leu-His + 0.5 mM 3-AT, 4 days
# Settings in all cases: tags: N-Gal4 AD-HA kept; label: inside an RPR1-promoter hybrid RNA with tandem MS2 sites; ssRNA
# [1] = target: PUM1 PUF domain R4-SRW (Homo sapiens, UniProt Q14671 828-1176, N971S;H972R;Q975W)
# Summary of the method: (§1)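 The interaction score is the log change in how often each variant appears, from input to selection. Frequencies came from PCR-amplified, Illumina-sequenced repeat regions of Pumilio-1 PUF domain libraries grown in strain YBZ-1 (LexA–MS2 coat fusion, HIS3 reporter) alongside matching RNA elements. Input plates were SC-Leu and selection plates were SC-Leu-His + 0.5 mM 3-AT, each for four days, and the log2 calculation used a pseudocount of 1 where a variant was absent.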
# [2] = target: PUM1 PUF domain R5-QRS (Homo sapiens, UniProt Q14671 828-1176, C1007Q;Q1011S)
# Summary of the method: as §1
# [3] = target: PUM1 PUF domain R4-LGM (Homo sapiens, UniProt Q14671 828-1176, N971L;H972G;Q975M)
# Summary of the method: as §1
# [4] = target: T1, PUM1 PUF domain R6-WHG (Homo sapiens, UniProt Q14671 828-1176, N1043W;Y1044H;Q1047G)
# T1 sequence: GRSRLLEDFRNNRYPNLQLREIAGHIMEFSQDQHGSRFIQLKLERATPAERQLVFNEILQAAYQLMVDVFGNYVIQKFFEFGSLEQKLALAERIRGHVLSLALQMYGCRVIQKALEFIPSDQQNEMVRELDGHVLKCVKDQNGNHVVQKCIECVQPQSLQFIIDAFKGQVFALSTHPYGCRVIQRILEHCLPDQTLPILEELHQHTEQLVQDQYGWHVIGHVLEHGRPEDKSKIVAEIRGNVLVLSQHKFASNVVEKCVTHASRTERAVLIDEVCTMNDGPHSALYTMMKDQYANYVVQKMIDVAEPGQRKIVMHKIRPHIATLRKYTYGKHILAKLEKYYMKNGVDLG
# Summary of the method: as §1
# [5] = target: T2, PUM1 PUF domain R6-RHQ (Homo sapiens, UniProt Q14671 828-1176, N1043R;Y1044H)
# T2 sequence: T1 sequence with W216R, G220Q
# Summary of the method: as §1
# [6] = target: PUM1 PUF domain R3-APV (Homo sapiens, UniProt Q14671 828-1176, C935A;R936P;Q939V)
# Summary of the method: as §1
# [7] = target: PUM1 PUF domain R1-SWK (Homo sapiens, UniProt Q14671 828-1176, R864W;Q867K)
# Summary of the method: as §1
# [8] = target: PUM1 PUF domain R7-KRT (Homo sapiens, UniProt Q14671 828-1176, S1079K;N1080R;E1083T)
# Summary of the method: as §1
# [9] = target: PUM1 PUF domain R8-KQR (Homo sapiens, UniProt Q14671 828-1176, N1122K;Y1123Q;Q1126R)
# Summary of the method: as §1
# [10] = target: PUM1 PUF domain R1-KQN (Homo sapiens, UniProt Q14671 828-1176, S863K;R864Q;Q867N)
# Summary of the method: as §1
sequence,measurement,setting,value
GGCUAGAACUAGUGGAUCCCCCGGCGCCCGGCGGCUCGAGCCCGGGUAAGUGUAUAUAGUCUGCAUGCCGCCGGGCGCCAUGCCUGCAGGUCGACUCUAGAAAACAUG,binding signal,[1],0.88 log2 enrichment (interaction score)
GGCUAGAACUAGUGGAUCCCCCGGCGCCCGGCGGCUCGAGCCCGGGUAAGUGUAAAUAGUCUGCAUGCCGCCGGGCGCCAUGCCUGCAGGUCGACUCUAGAAAACAUG,binding signal,[1],3.2 log2 enrichment (interaction score)
same,binding signal,[2],1.57 log2 enrichment (interaction score)
same,binding signal,[3],3.11 log2 enrichment (interaction score)
same,binding signal,[4],3.76 log2 enrichment (interaction score)
same,binding signal,[5],5.04 log2 enrichment (interaction score)
same,binding signal,[6],3.39 log2 enrichment (interaction score)
GGCUAGAACUAGUGGAUCCCCCGGCGCCCGGCGGCUCGAGCCCGGGUAAGUGUGAAUAGUCUGCAUGCCGCCGGGCGCCAUGCCUGCAGGUCGACUCUAGAAAACAUG,binding signal,[2],3.7 log2 enrichment (interaction score)
GGCUAGAACUAGUGGAUCCCCCGGCGCCCGGCGGCUCGAGCCCGGGUAAGUGUAAAUCGUCUGCAUGCCGCCGGGCGCCAUGCCUGCAGGUCGACUCUAGAAAACAUG,binding signal,[7],2.68 log2 enrichment (interaction score)
GGCUAGAACUAGUGGAUCCCCCGGCGCCCGGCGGCUCGAGCCCGGGUAAGUCUAAAUAGUCUGCAUGCCGCCGGGCGCCAUGCCUGCAGGUCGACUCUAGAAAACAUG,binding signal,[8],4.64 log2 enrichment (interaction score)
GGCUAGAACUAGUGGAUCCCCCGGCGCCCGGCGGCUCGAGCCCGGGUAAGUUUAAAUAGUCUGCAUGCCGCCGGGCGCCAUGCCUGCAGGUCGACUCUAGAAAACAUG,binding signal,[8],4.19 log2 enrichment (interaction score)
GGCUAGAACUAGUGGAUCCCCCGGCGCCCGGCGGCUCGAGCCCGGGUAAGCGUAAAUAGUCUGCAUGCCGCCGGGCGCCAUGCCUGCAGGUCGACUCUAGAAAACAUG,binding signal,[9],2.27 log2 enrichment (interaction score)
GGCUAGAACUAGUGGAUCCCCCGGCGCCCGGCGGCUCGAGCCCGGGUAAGUGUAAUUAGUCUGCAUGCCGCCGGGCGCCAUGCCUGCAGGUCGACUCUAGAAAACAUG,binding signal,[6],1.79 log2 enrichment (interaction score)
GGCUAGAACUAGUGGAUCCCCCGGCGCCCGGCGGCUCGAGCCCGGGUAAGUGUAAAUGGUCUGCAUGCCGCCGGGCGCCAUGCCUGCAGGUCGACUCUAGAAAACAUG,binding signal,[10],2.83 log2 enrichment (interaction score)

# Reference: article PMC8384837, “Expanding the binding specificity for RNA recognition by a PUF domain”
